Experimental data from PubChem BioAssay.
Unmarked numbers belong to inactive results. The source made the active and inactive calls. How the calls were made is not given here.

Biological target: L-lactate dehydrogenase (Plasmodium falciparum (isolate CDC / Honduras)) (UniProt Q27743)
Sequence (Q27743 whole entry, looked up): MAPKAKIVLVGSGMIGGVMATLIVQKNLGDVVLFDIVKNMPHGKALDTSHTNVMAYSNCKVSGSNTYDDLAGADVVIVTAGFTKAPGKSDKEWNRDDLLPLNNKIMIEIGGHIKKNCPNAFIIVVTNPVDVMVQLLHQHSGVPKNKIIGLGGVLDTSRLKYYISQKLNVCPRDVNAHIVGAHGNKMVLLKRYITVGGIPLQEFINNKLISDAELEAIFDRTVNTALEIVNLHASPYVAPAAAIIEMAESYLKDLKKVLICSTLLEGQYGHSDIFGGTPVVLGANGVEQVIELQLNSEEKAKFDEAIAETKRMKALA
Assay: PfLDH activity inhibition – cell lysate, 3D7 strain, counter-screen for P. falciparum growth inhibition project (AID 2304);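 further: 0% = vehicle and 100% = reference inhibitor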
Conditions: P. falciparum 3D7 crude extract, LDH APAD/NBT absorbance; at 2 µM; hits give high values
Compound COc1ccc(-c2ccc(NC(=O)c3ccc(F)cc3)cc2)cc1CN1CCCN(C)CC1 has an inhibition of -2%.
With Cc1cccc(NC(c2cccs2)c2c(NC(=O)c3ccccc3)sc(C)c2C)n1 (stereo not drawn) the inhibition was 1%.
In the case of CC1CCc2c(C(=O)N3CCc4ccccc4C3)csc2C1 (stereo not drawn), the inhibition was -3%.

System: not listed separately
Assay: inhibition of 3D7 malaria parasite growth – strain 3D7 (AID 2306);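 further: 0% = DMSO wells and 100% = chloroquine plus artemisinin control wells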
Conditions: P. falciparum 3D7 erythrocytic growth, LDH absorbance, 72 h; at 2 µM; hits give high values
For COc1ccc(OCCn2cc(C(=O)c3ccco3)c3ccccc32)cc1, the growth inhibition was 98% (active).
In the case of COc1ccc(CN2CCC(NCc3cccc(C(F)(F)F)c3)CC2)cc1, the growth inhibition was 99% (active).
With C=CCN1C(=O)CN(S(=O)(=O)c2ccc(-n3nc(C)cc3C)cc2)C1=S the growth inhibition was 93% (active).
With CN(C)CCCOc1cc(NC(=O)Nc2ccc(-c3ccncc3)c3ccccc23)ccc1I the growth inhibition was 101% (active).
In the case of CCOC(=O)c1ccc(N2CCN(c3cc(C)ccc3C)CC2)c(NC(=O)Nc2ccc(Cl)c(Cl)c2)c1, the growth inhibition was 100% (active).
For O=S(=O)(c1ccccc1Cl)N1CCCCC(c2ccc(C(F)(F)F)cc2)=N1, the growth inhibition was 86% (active).
In the case of COc1ccc(CC2(c3ccc(F)cc3)N=C(N)N(CCCc3cccnc3)C2=O)cc1 (stereo not drawn), the growth inhibition was 98% (active).
In the case of O=C(NC1CCCCC1)N(CCCn1ccnc1)Cc1csc(-c2ccc(CNCc3ccccc3)cc2)n1, the growth inhibition was 97% (active).
For CCC(CC)NCc1c(O)ccc2c(CNC(CC)CC)c(O)ccc12, the growth inhibition was 100% (active).
For O=S(=O)(Nc1cccc(CCN2CCCCC2CCN2CCCC2)c1)c1cccc2ccccc12 (stereo not drawn), the growth inhibition was 97% (active).
For CC(C)[C@H](NC(=O)c1c(CN2CCC(N3CCCCC3)CC2)c(-c2ccccc2)nc2cc(O)ccc12)c1ccccc1, the growth inhibition was 100% (active).
For COc1cc(NC(=O)c2sc(-c3ccc(Cl)cc3)cc2Cl)ccc1OCCN1CCCC1, the growth inhibition was 93% (active).
In the case of COc1cc2nc(N3CCC(CNC(=O)c4cccc5cccnc45)CC3)nc(N)c2cc1OC, the growth inhibition was 99% (active).
For CNc1ccc(CNCc2ccc(-c3ccc(-c4nc5ccc(C(F)(F)F)cc5[nH]4)s3)cc2)cc1, the growth inhibition was 102% (active).
With COc1ccc(CN(C)CCCc2ccc(NC(=O)c3cccc4c(=O)c5cccc(F)c5[nH]c34)cc2)cc1OC the growth inhibition was 100% (active).
In the case of CCCC(C)Nc1nc(C)cc(N[C@@H](Cc2ccccc2)C(=O)NCc2cccc(F)c2)n1 (stereo partly drawn), the growth inhibition was 100% (active).
With COC(=O)c1cccc(CNCc2cccc(-c3ccc(-c4nc5c(C)cccc5[nH]4)s3)c2)c1 the growth inhibition was 103% (active).
In the case of COc1cc(NCCCCCNc2cc(Cl)nc3ccccc23)nc2ccccc12, the growth inhibition was 103% (active).
For CCN1CCN(c2ccc(NC(=O)c3cc4c(C)nn(-c5ccccc5)c4s3)cc2C)CC1, the growth inhibition was 101% (active).
With CC(C#N)Cc1ccc(-c2cnc(N)c3cc(-c4ccnc(N)n4)ccc23)cc1 (stereo not drawn) the growth inhibition was 96% (active).
In the case of COc1ccc(C(=O)[C@H]2C[C@@H]2CN(C)CCC(O)c2ccc(Cl)c(Cl)c2)cc1 (stereo partly drawn), the growth inhibition was 94% (active).
In the case of Cc1ccc(OCC2CCN(c3ncc(C(=O)NC4CC4)cc3Cl)CC2)cc1, the growth inhibition was 88% (active).
For O=C(Nc1cccc(-c2cccc(-c3nc4ccccc4[nH]3)c2)c1)Nc1ccc2c(c1)OCO2, the growth inhibition was 101% (active).
For CCN1CCN(Cc2c(O)ccc3c(=O)c(Oc4cc(C)cc(C)c4)c(C(F)(F)F)oc23)CC1, the growth inhibition was 96% (active).
For c1ccc(C2=NN=C(c3ccccn3)[C@H]3[C@H]4C[C@@H]([C@@H]23)[C@@H]2[C@H]4[C@H]3C[C@@H]2c2ccccc23)nc1, the growth inhibition was 98% (active).
With CN(c1ccc(C(=O)N[C@@H](CCC(=O)O)C(=O)O)cc1)S(=O)(=O)c1ccc2nc(N)[nH]c(=O)c2c1 the growth inhibition was 97% (active).
In the case of C=CCc1cc(Cc2cnc(N)nc2N)c2ccc(C)nc2c1OC, the growth inhibition was 96% (active).
With COc1c(Br)cc(Br)cc1-c1ccc(CN2C3CCCC2CCC3)[nH]1 the growth inhibition was 88% (active).
For Cc1cc(N[C@@H](Cc2ccccc2)C(=O)NCc2cccc(F)c2)nc(NCCOc2ccccc2)n1, the growth inhibition was 97% (active).
In the case of Cn1c(N)c(N=O)c(=O)[nH]c1=O, the growth inhibition was 97% (active).
With O=C(Nc1cc(F)cc(-c2cccnc2)c1)c1ccc2c(=O)n(Cc3ccccc3)cnc2c1 the growth inhibition was 98% (active).
With Cn1ccc(C(=O)Nc2ccc3c(c2)CN(Cc2ccc(N4CCCC4)o2)CCC3)n1 the growth inhibition was 80% (active).
In the case of COc1cc(OC)cc(-c2nn(-c3ccc([N+](=O)[O-])cc3C#N)c(=S)n2Cc2ccco2)c1, the growth inhibition was 100% (active).
For CCCCCN1CCCN(Cc2cccc(NC(=O)c3ccc(-c4ccccc4)cc3)c2)CC1, the growth inhibition was 95% (active).
In the case of C[C@@H]1CCC[C@H](C)N1C[C@@H](O)CNS(=O)(=O)c1cccc(C(F)(F)F)c1, the growth inhibition was 99% (active).
